VP16 counter: VP16 counterscreen qHTS for inhibitors of ROR gamma transcriptional activity; 310,000 compounds, 3.5% hits; AID 2546, 2010; Potency, µM (top dose mostly 53.6 µM), inactives show at the highest dose activity, negative = inhibition, hits mostly inhibitors; Drosophila S2 Gal4-VP16 UAS-luciferase, luminescence, 20 h;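 note: Gal4-VP16 expression switched on by copper sulfate through the metallothionein promoter; nearly all actives have a fitted effect of over 50% in size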
RORg inh: qHTS for inhibitors of ROR gamma transcriptional activity | Drosophila S2 Gal4-RORgamma UAS-luciferase reporter, 20 h | Potency, µM (highest dose often 53.6 µM), inactives show top-dose activity change, negative = inhibition, usual class: inhibitors | 310,000 compounds, 5.4% hits | Nuclear receptor ROR-gamma (Mus musculus), P51450 | AID 2551, 2010; note: nearly all actives have a fitted effect of over 60% in size
Target sequence (P51450 whole entry, looked up, the tested form may be a part): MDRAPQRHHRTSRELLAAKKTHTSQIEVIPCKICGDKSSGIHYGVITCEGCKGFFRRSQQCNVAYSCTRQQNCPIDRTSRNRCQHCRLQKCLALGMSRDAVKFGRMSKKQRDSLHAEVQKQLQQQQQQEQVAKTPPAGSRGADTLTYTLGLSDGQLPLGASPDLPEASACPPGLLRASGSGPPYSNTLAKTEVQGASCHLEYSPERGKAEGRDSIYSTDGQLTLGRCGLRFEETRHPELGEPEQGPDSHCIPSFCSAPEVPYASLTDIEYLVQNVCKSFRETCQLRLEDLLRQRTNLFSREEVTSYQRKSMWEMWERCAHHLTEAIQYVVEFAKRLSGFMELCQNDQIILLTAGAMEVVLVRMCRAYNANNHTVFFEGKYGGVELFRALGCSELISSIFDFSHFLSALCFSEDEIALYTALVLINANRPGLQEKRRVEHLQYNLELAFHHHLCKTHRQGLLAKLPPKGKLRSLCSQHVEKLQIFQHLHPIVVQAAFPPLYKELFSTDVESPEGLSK
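In this cell-based reporter format, copper sulfate (700 uM final) drives Gal4–ROR gamma fusion expression from a metallothionein promoter in Drosophila Schneider cells; compounds preincubated 1 hr, reporter read after 20 hr at ambient temperature.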
KinaseGlo FLuc: Counterscreen for Luciferase (Kinase-Glo TM) Inhibition. Kinase-Glo luciferase, ATP luminescence, 8 min. Potency, µM (titrated, usually from 38.3 µM), inactives show at the top dose activity change, negative = inhibition, usual class: inhibitors. 200,000 compounds, 0.28% hits; note: nearly all actives have a fitted effect of over 60% in size
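Compounds were added to a substrate mix at pH 7.2 (50 mM imidazole, 10 uM ATP, within the enzyme's linear range), followed by Kinase-Glo detection reagent; luminescence was measured after 8 minutes at ambient temperature.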
* marks the source's active call; other numbers are inactive results; ? = inconclusive; · = no result shown; [ ] = remark or other dose. An excerpt weighted towards active compounds, which were near 6.2% of everything screened. Calls come from the whole dose curve; as a rule, active = well fitted curve in the direction sought with a large enough effect; inconclusive = small, poorly fitted or top-dose-only effect, or another doubt; inactive = no such curve, though single readings can be large; an effect the other way counts as inactive or inconclusive. % is set by controls: 0 for no effect and ±100 for the full control effect; potency is the fitted concentration of half-maximal effect.

SMILES	VP16 counter	RORg inh	KinaseGlo FLuc
O=C(NNS(=O)(=O)c1ccccc1)C1CCCCC1	3.8%	14.3%	·
CC1(c2cccc3ccccc23)NC(=O)N(CC(=O)NC2CCS(=O)(=O)C2)C1=O (stereo unspecified)	-2.1%	-5.4%	·
O=C(CN(CCc1ccccc1)C(=O)c1csnn1)NCc1ccc(F)cc1	3.7%	25.4%	·
CCOC(=O)c1cc2cc(OC)ccc2nc1C	-13.8%	?	-1.2%
CCCC1=NN(C(=O)Cc2ccc([N+](=O)[O-])cc2)C(O)(C(F)(F)F)C1 (stereo unspecified)	?	20µM*	0.6%
CCn1c(CNC(=O)c2ccccc2Cl)cc2ccccc21	0.0%	-10.9%	·
O=C(CCCN1C(=O)/C(=C/c2ccccc2Cl)SC1=S)N1CCCC1	-2.0%	8.91µM*	·
O=C(COC(=O)c1cccc(OC(F)F)c1)NC1CCCC1	-3.9%	-3.7%	·
CCOc1ccccc1NC(=O)/C(C#N)=C/c1c(C)nn(-c2ccccc2)c1Cl	-21.4%	20.0%	2.7%
O=C1CCCCC1Sc1nnc(-c2ccc3c(c2)OCO3)o1 (stereo unspecified)	0.891µM*	0.562µM*	-28.4%
Cc1ccc(C)c(OCC(=O)O/N=C(\N)c2ccccn2)c1	5.4%	15.1%	-6.1%
C=CCC(C)(Nc1ccccc1)C(=O)OCC (stereo unspecified)	5.0%	-3.0%	0.2%
O=C(c1cccc(F)c1)N1CCC[C@@]2(CCN(Cc3ccncc3)C2)C1	-1.4%	-1.9%	1.2%
Cc1ccc(C)c(NC(=S)NCc2cccn2C)c1	11.2µM*	10µM*	18.5%
COc1ccc(-c2cc(C(F)(F)F)nc(S(C)(=O)=O)n2)cc1	8.91µM*	12.6µM*	-3.0%
Cc1ccc2c(c1)C(N1CCCC1=O)CC(c1ccco1)N2 (stereo unspecified)	?	?	11.2µM*
Cc1ccc(C(=O)NCC(=O)N/N=C/c2cccs2)cc1[N+](=O)[O-]	1.2%	-32.1%	-0.1%
CC(=O)Nc1ccc(NC(=O)CCCn2cnc3ccccc3c2=O)cc1	-2.9%	6.2%	·
O=C(N/N=C\c1ccccc1F)c1ccc(-c2ccccc2)cc1	-13.5%	-13.7%	·
Nc1ncc(O)c(N)n1	-6.2%	10.0%	·
O=C1C(Cl)=C(N2CCCC2)C(=O)N1c1ccccc1F	12.8%	-45.0%[1.91 µM]	·
Cn1c(=O)c2[nH]c(CS(=O)(=O)Cc3nc4c([nH]3)c(=O)n(C)c(=O)n4C)nc2n(C)c1=O	·	·	-1.8%[7.66 µM]
CN(CCCn1c(=S)[nH]c2ncccc2c1=O)Cc1ccccc1	-10.9%	-40.7%	-3.7%
CC(C)(C)NC(=O)CN(CCN1CCOCC1)C(=O)CNS(=O)(=O)c1ccc(Cl)cc1	4.1%	-3.6%	·
CCNC(=S)Nc1sc2c(c1C#N)CCC(C)C2 (stereo unspecified)	?	11.2µM*	·
SMILES	VP16 counter	RORg inh	KinaseGlo FLuc
COc1ccc(CCNC(=O)c2nn(C)c3c2CS(=O)(=O)c2ccccc2-3)cc1OC	-1.1%	-5.4%	·
O=C(CCNC(=O)Cn1ccc2ccccc2c1=O)NCCc1ccccc1Cl	?	-8.6%	4.9%
Cc1ccc(Nc2nc3ccccc3nc2-n2nc(C)cc2C)cc1	-3.4%	34.3%	-4.7%
CCc1cccc(CC)c1NC(=S)NCCc1ccc(O)c(O)c1	-14.1%	12.6µM*	3.6%
O=C(NC(=S)Nc1ccc(F)c(Cl)c1)C1CC1	7.08µM*	5.62µM*	·
Cc1ccc(-c2nc(-c3ccccc3)no2)c(Cl)c1	7.08µM*	10µM*	?
CC(C)(C)c1ccc(-n2ncc3c2CCCC3NC(=O)CN2CCCC2=O)cc1 (stereo unspecified)	7.08µM*	?	·
Cc1sc2ncnc(N/N=C/c3ccccc3O)c2c1C	15.8µM*	7.94µM*	-2.0%
CCOc1ccc(/C=C2/SC(=O)NC2=S)cc1	?	11.2µM*	0.7%
NC1=NC[C@@H](Cc2ccc(O)cc2)N1CCc1cccc(F)c1	-3.4%	-8.6%	·
S=C(Nc1ccc2nsnc2c1)NC1CCCCC1	5.01µM*	2.51µM*	1.1%
CCn1c2ccc(C)cc2c2nnc(SCCN3CCOCC3)nc21	-5.1%	-27.3%	-5.0%
CCc1ccc(OCC(=O)NC2CCCCC2)c(Br)c1	3.98µM*	2.82µM*	·
c1ccc2c(c1)CCCN2Cc1nnnn1C1CCCC1	?	8.4%	-1.6%
CC(=O)Nc1ccc(C)c(NC(=S)Nc2ccc(F)cc2)c1	7.2%	-18.6%	·
COc1ccc(-c2ccc(/C=C3/C(=N)N4C=CSC4=NC3=O)o2)c([N+](=O)[O-])c1	3.55µM*	2.51µM*	0.0%
COc1ccc(C(=O)Nc2cc(OC)ccc2OC)cc1	3.8%	15.0%	-5.7%
CC(O)CCC(=O)NNC(=S)Nc1ccccc1 (stereo unspecified)	-0.5%	-30.4%	2.1%
O=C(CCN1C(=O)/C(=C/c2ccccc2F)SC1=S)NCCCN1CCOCC1	-3.2%	-27.1%	·
COc1cccc(N2CCN(C(=O)CCCCCNc3nc(=S)[nH]c4ccccc34)CC2)c1	?	8.91µM*	3.4%
Fc1ccc2[nH]c3c(N4CCN(c5ccccc5)CC4)ncnc3c2c1	·	3.7%[0.365 µM]	-2.4%
O=C(O)C(=O)/C=C(\O)c1ccc(Br)cc1	·	·	-4.1%[7.66 µM]
CCc1ccc2oc(-c3cccc(N)c3)nc2c1	14.1µM*	10µM*	-22.8%
O=C(COc1ncnc2ccc(Br)cc12)NCc1ccc2c(c1)OCO2	-2.8%	-13.3%	-3.4%
CCCC(=O)Nc1sc2c(c1C(=O)OCC)CC(C)(C)OC2	-0.6%	2.6%	-2.4%
SMILES	VP16 counter	RORg inh	KinaseGlo FLuc
Cn1c(N2CCCC2)nc2c1c(=O)[nH]c(=O)n2C	-5.1%	-9.7%	·
O=C(O)c1ccccc1SC1CC(=O)N(c2ccccc2)C1=O (stereo unspecified)	3.98µM*	12.6µM*	1.8%
COc1c(O)cc(O)cc1O	6.9%	7.5%	-6.3%
Cc1cccc(NC(=S)NCC2CCCO2)c1 (stereo unspecified)	?	?	-0.8%
CN(C)C(=O)N1CCC(C(=O)N2CCCC(C(=O)c3ccc(C(C)(C)C)cc3)C2)CC1 (stereo unspecified)	-0.7%	?	·
O=C(NCC(=O)N1CCCCC1)c1ccc(Cl)cc1Cl	0.2%	?	-3.0%
C=CC[C@@H]1C=C[C@@H](O/N=C(/C)CCC(=O)OC[C@@H]2O[C@H](C#Cc3ccccc3)C=C[C@@H]2Oc2ccc(C)cc2)[C@@H](CO)O1	-2.1%[10 µM]	1.1%[10 µM]	·
C/C(N)=C(/C#N)C(=O)CSc1nc2scc(-c3ccc(F)cc3)c2c(=O)n1C	-5.8%	5.5%	-1.6%
CCCC1(c2ccccc2)NC(=O)N(CC(=O)N(C)Cc2c(F)cccc2Cl)C1=O (stereo unspecified)	1.8%	34.6%	·
Cc1ccc2c(c1)c(=O)c(Br)c(C)n2Cc1ccccc1	2.6%	-5.1%	-0.4%
COc1ccccc1NC(=S)NNC(=O)c1nn(C)c(C)c1Cl	16.6%	18.9%	-3.4%
CN(C)CCCNc1ncnc2oc(-c3ccccc3)c(-c3ccccc3)c12	-13.8%	-40.3%	·
Cc1cccc(C(=O)NC(=S)Nc2ccc(Cc3ccncc3)cc2)c1	?	15.8µM*	-2.5%
Cc1c(C(=O)NNc2c(Cl)cccc2Cl)n(C)oc1=O	0.6%	?	·
CC(C)(CS)C(=O)N1CCC[C@H]1C(=O)O	-17.6%[17 µM]	-15.0%[16.9 µM]	2.4%[17.1 µM]
CN(C(N)=S)c1ccccc1	9.5%	-34.3%	-1.0%
Cc1csc(NC(=S)NC(=O)c2ccccc2)n1	3.16µM*	2µM*	·
COCc1cc(C)nc(OCC(=O)N/N=C/c2ccccc2O)c1C#N	-7.1%	15.8µM*	-0.8%
